From PubChem BioAssay
Rows were chosen to be rich in hits. Some 4.1% of all compounds tested hit in one or more screens of this group.
ssDAF-12 act: S. stercoralis DAF-12 activation, primary screen; HEK293 ssDAF-12/GRIP1 lit1-tk-luc reporter, luminescence; % of 3 µM dafachronic acid response; activation, % at 6.8 µM; 1% of 370,000 active;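 active means activation above the mean over all tested compounds plus 3 SD, cut at about 0.9% in these data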;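 further: 0% = DMSO-only wells and 100% = 3 µM delta7-dafachronic acid wells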
hgDAF12 agonist: activates the H. glycines DAF-12 receptor ligand-binding domain. HEK293 GAL4-hgDAF12 UAS-luciferase reporter, agonist luminescence; normalized to butyrate control. activation, % at 6.8 µM. 1.8% of 370,000 active. AID 687014;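 active means activation above a cutoff set at the mean of all screened compounds plus 3 SD, cut at about 10% in these data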;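 further: 0% = DMSO wells and 100% = sodium butyrate wells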
hcDAF12 agonist: activators of H. contortus DAF-12 nuclear receptor. 1.4% of 370,000 active. AID 652067. activation, % at 6.8 µM. HEK293 hcDAF-12 lit1-tk-luc reporter, luminescence; 0% DMSO, 100% Δ7-dafachronic acid;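 active means activation above the mean of all tested compounds plus 3 SD, cut at about 5.5% in these data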;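 further: 100% = response to 3 µM Δ7-dafachronic acid high control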
DAX1 inh-1: NR0B1 (DAX1) inhibition; P51843; 0.99% of 340,000 active; HEK293 Gal4-DAX1 luciferase reporter, luminescence; inhibition, % at 6.75 µM; AID 504766;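 active means inhibition above the mean over all tested compounds plus 3 SD, cut at about 4.2% in these data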;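 further: 0% = DAX1-transfected cells with DMSO and 100% = empty-vector control cells with DMSO; inhibition shows as a rise in luminescence from relieved DAX1 repression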
Target sequence (P51843 207-470 limits assumed): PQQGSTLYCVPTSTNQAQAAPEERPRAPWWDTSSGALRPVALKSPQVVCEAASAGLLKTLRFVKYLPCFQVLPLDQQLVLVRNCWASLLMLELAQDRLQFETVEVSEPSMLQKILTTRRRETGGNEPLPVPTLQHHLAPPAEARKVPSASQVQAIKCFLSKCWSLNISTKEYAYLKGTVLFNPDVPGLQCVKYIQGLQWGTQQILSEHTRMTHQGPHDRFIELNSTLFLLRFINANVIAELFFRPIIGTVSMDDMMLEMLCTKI
DAX1 inh-2: DAX1 (NR0B1) inhibition, primary screen; HEK293T StAR-luciferase reporter, SF-1/DAX-1 repression relief; inhibition, % at 6.8 µM; 1.1% of 370,000 active;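 active means inhibition above the mean over all tested compounds plus 3 SD, cut at about 3.6% in these data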;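 further: 0% = DAX-1 cells with DMSO and 100% = cells lacking DAX-1 with DMSO; higher inhibition means more luminescence from relief of DAX-1 repression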
Starred values were filed as active, the others as inactive; . = no result given.

SMILES	ssDAF-12 act	hgDAF12 agonist	hcDAF12 agonist	DAX1 inh-1	DAX1 inh-2
COc1ccc(-c2nc(CSCC(=O)N3CCN(C)CC3)c(C)o2)cc1OC	-0.7	-2.6	-0.5	6.1*	-0.4
CC(/C=C/C=C/c1ccccc1)=N/NC(=O)c1ccc2c(c1)OCCO2	1.2*	4.4	3.4	-0.1	1.1
CCOC(=O)CC[C@@H]1CC[C@]2(CCCN(Cc3ccc(Cl)cc3)C2)O1	-0.5	1.9	1.2	.	0.4
O=C(COc1ccc(Cl)cc1)NNC(=O)c1ccc2c(=O)n3c(nc2c1)CCC3	-0.9	-1.9	0.0	-0.8	4.1*
O=C1NC(=O)c2c(Br)c(Br)c(Br)c(Br)c21	1.0*	2.0	1.4	1.3	-0.1
COc1cccc(/C=N/NC(=O)c2c(C)nc3ccc(Br)cn23)c1	-1.1	3.3	0.2	6.4*	1.8
COc1ccc(C(=O)CC(=O)c2ccccc2O)cc1	0.2	11.4*	5.3	2.1	1.7
O=C(/C=C1\OCc2ccccc21)OCc1ccccc1	0.2	12.3*	5.2	.	2.0
O=C(Nc1cccnc1)c1ccc2ccccc2c1O	0.6	9.0	2.4	4.3*	1.1
COC(=O)C1CN(CCc2ccccc2)CCS(=O)(=O)N1Cc1ccc(C)cc1 (stereo unspecified)	-1.0	0.9	-1.6	.	-0.9
Cc1ccc(C(=O)OCC(=O)c2c[nH]c3ccccc23)cc1	1.9*	5.8	6.5*	3.7	1.8
CCN(CC)S(=O)(=O)c1ccc(S(=O)(=O)N2CCN(CCC#N)CC2)cc1	-1.3	3.2	0.2	3.4	0.8
O=c1c2ccccc2sc2ccccc12	-0.7	1.5	1.6	1.8	0.7
CCCCCCN1CCN(C2CN(Cc3cn(Cc4cccc(C(F)(F)F)c4)nn3)S(=O)(=O)C2)CC1 (stereo unspecified)	-1.2	-4.1	-1.9	.	-1.7
CCOc1cc(/C=C(/C#N)c2nc3ccccc3[nH]2)ccc1Oc1ccc([N+](=O)[O-])cn1	-0.7	5.0	5.8*	0.0	-0.6
C=CCN1C(=O)[C@H](CC(=O)NCCCOCCCC)[C@@]2(C(=O)OCC)CCCC=C12	-1.0	-1.6	-1.6	.	-0.1
NC(=O)c1ncn([C@@H]2O[C@H](C(=O)N[C@H](Cc3ccccc3)C(=O)N3CCN(CC(=O)Nc4ccccn4)CC3)[C@@H](O)[C@H]2O)n1	-0.8	2.1	-0.5	.	-0.1
COc1ccc(NC(=S)Nn2cnnc2)cc1OC	-2.2	-3.1	-0.4	6.4*	-0.8
Cc1cc(/C([O-])=C(/C(=S)Nc2ccc(F)cc2)[n+]2ccccc2)c(C)n1Cc1ccccc1Cl	-1.2	3.2	1.2	0.0	-0.6
NCCCn1c(C(=O)c2cc(Cl)c(N)c(Cl)c2)c2ccc(C(F)(F)F)cc2[n+]1[O-]	0.5	0.6	6.5*	2.2	0.0
Cc1cc(C)cc(-n2ncc3c2CCCC3NC(=O)c2csnn2)c1 (stereo unspecified)	-0.6	3.7	-4.0	1.0	4.5*
O=C(NC1CCCCC1)N1CCC(n2cnc3ccccc32)CC1	-1.2	1.0	-0.5	0.1	-0.2
Cc1ccc(-c2ccc(CCC(=O)O)o2)cc1	2.6*	0.0	-1.1	-0.1	-0.1
CCc1ccc(S(=O)(=O)NCCc2cn3cccc(C)c3n2)s1	2.2*	4.5	4.6	-1.4	0.9
O=c1cc(CCl)[nH]c2nc3ccccc3n12	0.2	-1.6	-1.2	-0.8	0.1
SMILES	ssDAF-12 act	hgDAF12 agonist	hcDAF12 agonist	DAX1 inh-1	DAX1 inh-2
O=C(Cc1ccccc1[N+](=O)[O-])NC1CCN(Cc2ccccc2)CC1	1.5*	2.3	2.8	0.1	-0.3
Oc1ccc(-c2cn3ccccc3n2)cc1O	-0.2	8.2	6.1*	1.0	2.4
Cc1ccc(-c2onc3ccc(C4(C)OCCO4)cc23)cc1	-1.3	-1.1	-1.6	-0.3	-0.1
Clc1ccc(-c2nc3c4ccccc4ccn3c2Cc2cccc(Cl)c2)cc1	0.9	7.0	5.9*	.	0.8
CC1CCN(c2ccc(C(=O)O)cc2NS(=O)(=O)c2ccccc2[N+](=O)[O-])CC1	-1.3	3.5	-1.3	.	-0.4
Cc1cc(NC(=O)C(C)C)ncc1NC(=O)c1ccco1	-0.6	0.7	0.4	5.9*	0.4
Cc1ccc(C(=O)CC2(O)C(=O)N(C)c3ccccc32)s1 (stereo unspecified)	-1.1	-1.3	4.5	-1.8	-0.3
CC(=O)Oc1ccc(N2C(=O)[C@@H]3[C@H](C2=O)[C@H]2c4ccccc4C=NN2[C@@H]3C(C)=O)cc1	-1.0	3.5	1.6	0.0	-0.3
COc1cccc2c1nc(C)c1cc(C)oc12	-0.3	6.0	-0.3	0.7	0.3
Cc1nc(NC(=O)c2cc3ccccc3o2)ccc1Br	0.0	6.5	-1.4	2.3	2.0
Brc1ccc(-c2nc(-c3ccncc3)no2)o1	-1.6	0.1	-1.7	-0.2	0.6
CSCCC(N=C(NS(=O)(=O)c1ccc(Br)cc1)c1ccccc1)C(=O)O (stereo unspecified)	-1.5	3.6	-0.9	-0.9	0.9
CC(=O)c1ccc(COC(=O)c2cc3ccccc3oc2=O)cc1	-0.2	8.3	0.3	1.6	0.3
Cc1cc(C)nc(N/N=C/c2ccc(Cl)cc2)n1	-1.0	2.1	0.2	5.0*	0.0
O=[N+]([O-])c1ccc(N/N=C/c2ccccc2)c(F)c1	-0.8	11.8*	1.5	0.7	-0.3
CN(C)[C@H]1CCN(c2ccc3c(c2)O[C@@H]2CCN(C2)S3(=O)=O)C1	0.2	2.6	0.0	.	0.7
COc1ccccc1C(=O)Nc1ccc(N2CCN(C(C)=O)CC2)cc1	-1.8	-0.4	-1.4	-0.5	0.1
O=C(Cc1c(F)cccc1Cl)NCc1cccnc1	-0.4	3.3	5.6*	0.6	0.0
N#CC1=C(O)CCCn2c1nc1ccccc1c2=O	-0.9	-0.8	-0.4	-0.1	0.6
c1ccc(-c2nc(-c3cccnc3)cs2)cc1	-0.5	5.5	3.4	1.0	1.4
COC(=O)Nc1nnc(/C=C/c2ccccc2)s1	-0.4	3.4	3.2	0.1	1.5
Cc1ccc(-n2nnc(-c3cc4ccccc4nc3Cl)n2)cc1	1.4*	2.5	4.6	2.7	-0.1
C[C@H]1[C@@H](NC(=O)c2cccc(N(C)C)c2)CC[C@@]23CCCN2C(=O)CCC[C@@H]13	-1.3	-0.3	-1.3	.	.
Cc1ccccc1C(=O)n1ccc2ccc(-c3ccc4ccn(Cc5ccc(C#N)cc5)c4c3)cc21	-0.4	-1.1	-0.3	.	-1.5
Cc1ccccc1N1C(=O)CC2(CCCC2)CC1=O	1.1*	0.5	-0.2	-0.3	0.9
Cc1ccnc(NC(=O)c2ccc3c(c2)C(=O)N(CC(C)C)C3=O)c1	-0.6	4.9	0.7	0.3	3.7*
